The full ranking holds about 68,000 sequences; the median of “fluorescence intensity (a.u.)” is about 9,100, and the highest 2% start at about 16,000. The entries come from a sample that favours the highest values as a whole.

The target of the assay is OsWRKY34 (Oryza sativa, UniProt Q0JBA9 1-250). Nature of the assay: protein-binding microarray (RPBM); PBS, 2% BSA, 51.3 ng/ul salmon testes DNA, 50 uM zinc acetate, 200 nM TF, 25 C, 1 h; high values mean tight binding. The conditions noted are these: protein: recombinant; tags: N-terminal polyhistidine and DsRed monomer fusion (pET32a); label: CyDye5-dUTP incorporated in the synthesized complementary strand; 3' TTTTT single-stranded linker to array surface; dsDNA, one strand shown. The procedure, abridged: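 The binding signal is fluorescence intensity per feature, in arbitrary units, read on an Axon 4000B scanner. Polyhistidine- and DsRed-tagged transcription factors (N-terminal fusions) from E. coli BL21-CodonPlus were purified on Ni–NTA and applied at 200 nM for 1 h at 25 °C to a double-stranded, BSA-blocked custom Agilent array in buffer with 50 µM zinc acetate.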
Chain of OsWRKY34 (Q0JBA9 entry or part of it): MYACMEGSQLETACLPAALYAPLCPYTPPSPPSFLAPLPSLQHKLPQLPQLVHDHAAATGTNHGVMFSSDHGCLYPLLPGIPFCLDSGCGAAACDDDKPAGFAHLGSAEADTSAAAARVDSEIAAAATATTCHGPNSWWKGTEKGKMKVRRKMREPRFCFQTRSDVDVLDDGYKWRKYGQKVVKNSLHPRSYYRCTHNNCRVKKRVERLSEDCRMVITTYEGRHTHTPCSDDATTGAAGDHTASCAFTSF
For the sequence “TTGTTGGCTCAATATAGTTATCCTCCTTTGACCCAGTTAACGGAGTCACCTAGTGCAG”, the binding signal is 9120 fluorescence intensity (a.u.).
To “GGTTTCTTGGATTGGGCTGTGGCTGGCGTTGGTCGGAGGACGGAGTCACCTAGTGCAG” belongs 19100 fluorescence intensity (a.u.); to “TTCCTTTTTTTATGCAACTTTGACAAGCCTAATAGATATACGGAGTCACCTAGTGCAG”, 8500 fluorescence intensity (a.u.); to “GCTCTTTGGCCTGCTTCAGCCTTCAGCTTCTCCATGGTTTCGGAGTCACCTAGTGCAG”, 10700 fluorescence intensity (a.u.).
The result for “TCATGGGAGCAATTGCGCGATGTTTTTGTTCTTAACTTTCCGGAGTCACCTAGTGCAG” reads 8050 fluorescence intensity (a.u.); that for “GAAGAGGAGGAGGAGGAGGAGGAGGAGGAGGGGATCAATGCGGAGTCACCTAGTGCAG”, 8350 fluorescence intensity (a.u.).
“ATCAACCATGAACCATCCGCGCCCGCGCACCTCCTCCTCTCGGAGTCACCTAGTGCAG”: the binding signal was 8100 fluorescence intensity (a.u.).
To “CCCACGTATTCCCCACCTTATCTCACTGTCTCGTGGGCCCCGGAGTCACCTAGTGCAG” belongs 10500 fluorescence intensity (a.u.).
As to “CTTGTTGATGTGGGTGTTTCTTGGTCGATCCTTCTTGTTTCGGAGTCACCTAGTGCAG”, the binding signal was 8330 fluorescence intensity (a.u.).
To “GATTGACTTGCCAAACATTTTACATGCGTTTATTGTACCACGGAGTCACCTAGTGCAG” belongs 9920 fluorescence intensity (a.u.).
The result for “TGCAGGCTTCCACCGCCCGCCTGTCATTGTCGCCCACTGCCGGAGTCACCTAGTGCAG” reads 8760 fluorescence intensity (a.u.); that for “GGAGGAGGAGGAGGGAGAGGGTGGTGTAGTGGGAGCGGCCCGGAGTCACCTAGTGCAG”, 8170 fluorescence intensity (a.u.).
To “TGGTTCGCTCGGTGGGTGGTGGTGGTTCTGTGAGCCCGCGCGGAGTCACCTAGTGCAG” belongs 18400 fluorescence intensity (a.u.).
On to “TAGTTTCTTGTTTTCAGTTTTTTTTTCTTGTCATTTTTTTCGGAGTCACCTAGTGCAG”, for which the binding signal was 19500 fluorescence intensity (a.u.).
Take “TTCGTTTGACTTTTGCCGTTTCAAATTTGAATTCTCGAAACGGAGTCACCTAGTGCAG”: the binding signal was 9080 fluorescence intensity (a.u.).
The result for “TGCACCGCGCGCAGGGTAGGGTGGGCGTCCTTGCCATTGTCGGAGTCACCTAGTGCAG” reads 8740 fluorescence intensity (a.u.).
On to “CTCCCTCCGTTTCAAAATGTTTGACACCGTTGACTTTTTACGGAGTCACCTAGTGCAG”, for which the binding signal is 28300 fluorescence intensity (a.u.).
To “ATAAATTATTAGTACTATTCCATATACTACATTTTCTTCTCGGAGTCACCTAGTGCAG” belongs 8440 fluorescence intensity (a.u.); to “TTTTCCTTAGTCAAAGTTATATATGTTTGACTAAATTTATCGGAGTCACCTAGTGCAG”, 18000 fluorescence intensity (a.u.).
With “GATTTTTTCGGACTTGGTCTCGGTCTTTTTGTTTGGTTATCGGAGTCACCTAGTGCAG”, the binding signal was 10200 fluorescence intensity (a.u.).
“ACTTTTTAAAACATATTTGACCGTTCTTCTTATTAAAAAACGGAGTCACCTAGTGCAG”: the binding signal is 8850 fluorescence intensity (a.u.).
To “GACTGGGCCGTTGACCAGACGTGTACCCCACCGGCCAGTCCGGAGTCACCTAGTGCAG” belongs 9290 fluorescence intensity (a.u.).
To “GGCCGCGGCGGTGCGACGAAGAGCGGCGTCGGACAAGGGCCGGAGTCACCTAGTGCAG” belongs 35900 fluorescence intensity (a.u.).
To “TTGGTCTCTCCTCGTCGCTGGGGTTCTTTGTTCTTGTAGTCGGAGTCACCTAGTGCAG” belongs 10000 fluorescence intensity (a.u.).
As for “GGAGAGATGCCATGCCGCGCTATGTTGTTCAACTTCAAACCGGAGTCACCTAGTGCAG”, the binding signal is 8400 fluorescence intensity (a.u.).
On to “AGAGGAGGAGAGTGGTGGTGGTGCGAGAGGGAGGGAGATGCGGAGTCACCTAGTGCAG”, for which the binding signal is 9230 fluorescence intensity (a.u.).
To “GAGGTGGCTGGAGTGGGGTTTAGTGTTGGTTGTTAGGGATCGGAGTCACCTAGTGCAG” belongs 13500 fluorescence intensity (a.u.).
Take “CCGACGCCTACTACTTCGCCCACTAGCCACGCGTGCTGCCCGGAGTCACCTAGTGCAG”: the binding signal was 9050 fluorescence intensity (a.u.).
The result for “ATTGGATGTTAAGTTGTGTTTTTGCTGTTTCATGGTTTTACGGAGTCACCTAGTGCAG” reads 11400 fluorescence intensity (a.u.); that for “ATACTTCCTTTCTGTTTCCAGTGTCTCTCTTCATGCACTCCGGAGTCACCTAGTGCAG”, 10700 fluorescence intensity (a.u.); that for “TTCCCTCCATATTTTAATGTATGACGCCGTTGACTTTTTACGGAGTCACCTAGTGCAG”, 17700 fluorescence intensity (a.u.).
To “AGATGATGTCATTGACCATACAAGTTGAAAATAGGAGCAACGGAGTCACCTAGTGCAG” belongs 63300 fluorescence intensity (a.u.); to “AAACTTAGCAAGAGCTCTGACCTATTGGAAAATTTTCTTTCGGAGTCACCTAGTGCAG”, 9480 fluorescence intensity (a.u.); to “CACACCTAGGCCGCCTTTTTCAACCGGGGAGCACACCTTTCGGAGTCACCTAGTGCAG”, 10400 fluorescence intensity (a.u.).
To “TCAGTCTGTACACGCCTACACCAGAGTCCAGTGGTCCTAACGGAGTCACCTAGTGCAG” belongs 8100 fluorescence intensity (a.u.).
With “TCCCTAAATATATGACGTTGTTGACTTTTTAAAACATTTTCGGAGTCACCTAGTGCAG”, the binding signal is 11200 fluorescence intensity (a.u.).
To “GTGGGGCCCACCTGTCGGGGCGGTTGATGGGCTCTTCTAGCGGAGTCACCTAGTGCAG” belongs 8370 fluorescence intensity (a.u.); to “AATTTATGGAGATCATTTTTTTTCTGTTTCAAAGGAAAAACGGAGTCACCTAGTGCAG”, 19200 fluorescence intensity (a.u.).
To “CTAAATATTTAACGCTGTTGACTTTTTAAAACATATTTGACGGAGTCACCTAGTGCAG” belongs 9280 fluorescence intensity (a.u.).
To “GCTTTTGAGTTGACAGCCACCGTTTTTAACCAACGCGCGACGGAGTCACCTAGTGCAG” belongs 8140 fluorescence intensity (a.u.); to “GTCGGGTTCGGGTACTGTTGATGCTGATCGAGATGGTCCTCGGAGTCACCTAGTGCAG”, 8650 fluorescence intensity (a.u.); to “TTTTATGTTTGTTGGTTGTTGAGTTTATGTGATTATATTTCGGAGTCACCTAGTGCAG”, 9050 fluorescence intensity (a.u.).

The record behind these values is PMC7819943, “Rice protein-binding microarrays: a tool to detect cis-acting elements near promoter regions in rice”.
